A selection: hits, their analogues and other compounds. The true share with any hit is near 2.3%.
Pf Dd2 growth – P. falciparum Dd2 growth inhibitors, primary screen, SYBR Green fluorescence, single dose replicates; 72 h; active compounds read low; activity change, % at 10 µM; hit rate 2.3% among 94,000; AID 1159554, 2015; in the data active = activity change below about -80%
C diff growth – C. difficile growth inhibitors, primary screen, HTS | Clostridium difficile clinical isolate growth, OD600, 24 h; active compounds read low | growth activity, negative = inhibition, % at 16 µg/mL (by protocol) | hit rate 0.25% among 86,000;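 active = mean growth activity at or below -80% and every replicate also at or below -80%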;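 note: 0% = DMSO wells and -100% = levofloxacin 16 µg/mL wells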
* hit, by the source's call; ? = inconclusive; · = no result given; ! = not confirmed by another sample.

SMILES	Pf Dd2 growth	C diff growth
CCCN(C)C[C@@H]1OCCCC[C@H](C)Oc2ccc(NC(=O)C3CCCCC3)cc2C(=O)N([C@@H](C)CO)C[C@@H]1C	-83*	9
C[C@H]1CCCCO[C@@H](CN(C)S(=O)(=O)c2ccc(Cl)cc2)[C@@H](C)CN([C@@H](C)CO)C(=O)c2cc(N(C)C)ccc2O1	·	0
COc1ccc2c3c([nH]c2c1)[C@H](CO)N(C)CC31CCN(S(=O)(=O)c2ccc(C)cc2)CC1	-23	-4
C[C@@H]1CN([C@H](C)CO)C(=O)Cc2cc(NC(=O)CCCCCC(=O)Nc3ccccc3N)ccc2O[C@H]1CN(C)Cc1ccccc1	-53	-12
COc1cccc(-c2ccc3c(c2)[C@H]2[C@H](CCN2Cc2ccccc2OC)[C@H](CO)N3)c1	-76	-91*
O=C(C1CCC1)N1C[C@@H]2N[C@H](C1)C2c1ccc(/C=C/c2ccccc2)cc1 (stereo partly drawn)	-77	61
C[C@@H]1CN([C@H](C)CO)S(=O)(=O)c2ccc(C#Cc3ccncc3)cc2O[C@@H]1CN(C)C(=O)C1CC1	-25	·
COc1ccc(NC(=O)Nc2ccc3c(c2)[C@@H]2C[C@@H](CC(=O)N[C@@H](C)c4ccccc4)O[C@@H](CO)[C@@H]2O3)cc1	-30	1
COc1ccc(NC(=O)N2CCCCN3[C@H](CO)[C@@H](c4ccc(C#Cc5ccccc5)cc4)[C@H]3C2)cc1	-8	2
C[C@@H]1CN([C@H](C)CO)C(=O)c2cccc(NC(=O)c3ccc(-c4nccs4)cc3)c2O[C@H]1CN(C)Cc1ccc2c(c1)OCO2	-92*	-2
C[C@@H]1CCCCO[C@H](CN(C)Cc2ccc(Cl)c(Cl)c2)[C@H](C)CN([C@@H](C)CO)C(=O)c2cc(NC(=O)Nc3ccc(F)cc3)ccc2O1	-85*	·
O=C(C[C@H]1CC[C@@H]2[C@H](COC[C@H](O)CN2C(=O)Nc2ccc(Cl)c(Cl)c2)O1)NC1CCC1	·	-99*!
C[C@H](CO)N1C[C@H](C)[C@H](CN(C)C(=O)C2CCCCC2)OCCCC[C@H](C)Oc2ccc(NC(=O)Nc3ccc(C(F)(F)F)cc3)cc2C1=O	-24	-1
Cc1ccc(-c2ccc([C@@H]3[C@@H](CO)N4C(=O)CN(C(=O)Nc5cccc(F)c5)C[C@H]34)cc2)cc1	-3	9
COc1cccc(C#Cc2cnc3c(c2)C(=O)N([C@H](C)CO)C[C@H](C)[C@@H](CN(C)C(=O)C2CCCCC2)O3)c1	-87*	28
COc1ccc2c3c(n(C)c2c1)[C@H](CO)N(Cc1ccc2c(c1)OCO2)CC31CN(C)C1	46	·
C[C@@H]1CN([C@H](C)CO)C(=O)c2cc(NC(=O)CCC(F)(F)F)ccc2O[C@@H](C)CCCCO[C@H]1CN(C)Cc1ccc(Cl)c(Cl)c1	-83*	2
CCCNC(=O)N1C[C@@H](C)[C@@H](OC)CN(C)C(=O)c2cc(NS(=O)(=O)CC(F)(F)F)ccc2OC[C@H]1C	25	·
C[C@@H]1CN([C@@H](C)CO)S(=O)(=O)c2ccc(C#Cc3ccccc3)cc2O[C@H]1CN(C)C(=O)Cc1ccccn1	-84*	-19
C[C@@H]1CN([C@H](C)CO)C(=O)c2cc(NC(=O)C3CC3)ccc2O[C@@H]1CN(C)CC1CCCCC1	34	7
CO[C@H]1CN(C)C(=O)c2cc(NC(=O)C3CC3)ccc2OC[C@H](C)N(Cc2cc(F)ccc2F)C[C@H]1C	-88*	·
C[C@H]1CN([C@@H](C)CO)C(=O)Cc2cc(NC(=O)NC3CCCCC3)ccc2O[C@@H]1CN(C)C(=O)Nc1ccc2c(c1)OCO2	-5	-1
C[C@@H]1CCCCO[C@@H](CN(C)C(=O)Nc2ccccc2)[C@@H](C)CN([C@@H](C)CO)C(=O)c2cc(NC(=O)Nc3ccc(C(F)(F)F)cc3)ccc2O1	?	-7
N#Cc1ccc(-c2ccc(C3[C@@H]4CN(C(=O)C5CCC5)C[C@H]3N4)cc2)cc1 (stereo partly drawn)	-91*!	-1
CCCC(=O)Nc1ccc2c(c1)C(=O)N(C)[C@@H]1CC[C@@H](CC(=O)NCC(F)(F)F)O[C@@H]1CO2	1	-3
CO[C@H]1CN(C)C(=O)c2ccc(NC(=O)C3CCOCC3)cc2OC[C@@H](C)N(C)C[C@H]1C	19	2
O=C(c1ccccn1)N1CC(=O)N2[C@H](CO)[C@H](c3ccc(C#Cc4ccccc4)cc3)[C@H]2C1	-42	-3

Compound activity (PubChem)
